Measurements from PubChem BioAssay AID1159580 (chemical genetic matrix, 2015).
Hit rate of the full screen: of about 5,500 compounds, about 2,000 (36%) were called active. Not shown: some 18% with an inconclusive outcome. Rule as the data show it: active = normalized growth mostly below about 0.91 (no sharp cut-off); inconclusive = no clear call, values can overlap the other calls; inactive = mostly above about 0.92. The list shows a part of the results.

Test: chemical genetic growth profiling, strain panel (AID 1159580);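 also: tested at 20 µM; growth read once vehicle control cultures reached saturation at 30 °C; 1 = growth at the plate median or of vehicle wells; lower values mean less growth of the strain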
Settings: S. cerevisiae deletion strains, growth OD

Measured: normalized growth

O=c1c(-c2cc(O)c(O)c(O)c2)coc2cc(O)c(O)c(O)c12
active: locus YAL021C, strain ccr4, hits give low values 0.719 | locus YAL026C, strain drs2, hits give low values 0.876 | locus YBR023C, strain chs3, hits give low values 0.904 | locus YBR229C, strain ROT2, hits give low values 0.812 | locus YBR231C, strain swc5, hits give low values 0.826 | locus YCL029C, strain bik1, hits give low values 0.751 | locus YDL035C, strain GPR1, hits give low values 0.787 | locus YDL074C, strain BRE1, hits give low values 0.698 | locus YDL101C, strain DUN1, hits give low values 0.462 | locus YDL134C, strain PPH21, hits give low values 0.777 | locus YDR069C, strain doa4, hits give low values 0.746 | locus YDR137W, strain rgp1, hits give low values 0.716 | locus YDR162C, strain NBP2, hits give low values 0.632 | locus YDR334W, strain swr1, hits give low values 0.879 | locus YDR335W, strain msn5, hits give low values 0.885 | locus YEL061C, strain CIN8, hits give low values 0.878 | locus YER015W, strain faa2, hits give low values 0.919 | locus YER111C, strain swi4, hits give low values 0.731 | locus YGL086W, strain mad1, hits give low values 0.923 | locus YGL173C, strain kem1, hits give low values 0.872 | locus YGL248W, strain PDE1, hits give low values 0.851 | locus YGL253W, strain hxk2, hits give low values 0.878 | locus YGR078C, strain PAC10, hits give low values 0.817 | locus YGR229C, strain SMI1, hits give low values 0.328 | locus YHR027C, strain rpn1, hits give low values 0.893 | locus YHR079C, strain IRE1 (second series), hits give low values 0.922 | locus YHR129C, strain ARP1, hits give low values 0.869 | locus YHR142W, strain chs7, hits give low values 0.808 | locus YIL066C, strain RNR3, hits give low values 0.774 | locus YJL095W, strain BCK1, hits give low values 0.331 | locus YJL187C, strain SWE1 (second series), hits give low values 0.282
inactive: locus YAL030W, strain snc1, hits give low values 0.999 | locus YBL061C, strain skt5, hits give low values 0.94 | locus YBR009C, strain hhf1, hits give low values 0.975 | locus YBR021W, strain FUR4, hits give low values 1.03 | locus YBR171W, strain sec66, hits give low values 0.991 | locus YBR279W, strain paf1, hits give low values 0.97 | locus YCL011C, strain gbp2, hits give low values 0.979 | locus YCL016C, strain dcc1, hits give low values 0.99 | locus YCL061C, strain MRC1, hits give low values 0.97 | locus YCL069W, strain vba3, hits give low values 0.996 | locus YCR088W, strain abp1, hits give low values 1.03 | locus YDL005C, strain med2, hits give low values 1.02 | locus YDL040C, strain nat1, hits give low values 1.02 | locus YDL185W, strain tfp1, hits give low values 0.944 | locus YDL192W, strain arf1, hits give low values 0.927 | locus YDR001C, strain nth1, hits give low values 1.01 | locus YDR101C, strain arx1, hits give low values 0.918 | locus YDR159W, strain sac3, hits give low values 0.981 | locus YDR195W, strain ref2 0.993 | locus YDR297W, strain sur2, hits give low values 0.987 | locus YDR318W, strain mcm21, hits give low values 0.986 | locus YDR388W, hits give low values 0.983 | locus YDR392W, strain spt3, hits give low values 0.899 | locus YDR502C, strain sam2, hits give low values 0.931 | locus YEL003W, strain gim4, hits give low values 0.958 | locus YEL037C, strain rad23, hits give low values 0.937 | locus YEL061C, strain CIN8 (second series), hits give low values 1 | locus YER016W, strain bim1, hits give low values 1 | locus YER110C, hits give low values 1 | locus YER155C, strain BEM2 (second series), hits give low values 0.935 | locus YER155C, strain BEM2, hits give low values 0.991 | locus YER167W, strain BCK2, hits give low values 0.972 | locus YFR010W, strain ubp6, hits give low values 0.915 | locus YGL078C, strain dbp3, hits give low values 0.991 | locus YGL167C, strain pmr1, hits give low values 1 | locus YGL227W, strain vid30, hits give low values 1.05 | locus YGL240W, strain doc1, hits give low values 1.04 | locus YGR135W, strain pre9, hits give low values 0.917 | locus YGR252W, strain gcn5, hits give low values 0.853 | locus YHR013C, strain ard1, hits give low values 0.88 | locus YHR030C, strain SLT2, hits give low values 0.952 | locus YHR094C, strain hxt1, hits give low values 1.01 | locus YHR200W, strain rpn10, hits give low values 0.957 | locus YIL073C, strain SPO22, hits give low values 0.686 | locus YIL125W, strain kgd1, hits give low values 1 | locus YIR030C, strain dcg1, hits give low values 1 | locus YJL092W, strain hpr5, hits give low values 1.01 | locus YJL095W, strain BCK1 (second series), hits give low values 0.986 | locus YJL115W, strain asf1, hits give low values 1.01 | locus YJL129C, strain trk1, hits give low values 1.03 | locus YJL134W, strain LCB3, hits give low values 0.943 | locus YJL154C, strain vps35, hits give low values 1.01 | locus YJL164C, strain tpk1, hits give low values 0.949 | locus YJL166W, strain qcr8, hits give low values 0.921 | locus YJL168C, strain set2, hits give low values 0.982
